# Experimental data taken from PubChem BioAssay (EPA / NIEHS).
# Results filed as inconclusive are left out. Active and inactive are the calls of the source. How the source made its calls, unless noted: active means hit-call score of the fitted dose curve at least 0.9, where 1 is the maximum; inconclusive means response in the unintended direction; inactive means score below 0.9.
# Key:
# [1] = CPHEA_Stoker_NIS_Cytotoxicity: Cytotoxicity Assessment for CPHEA's Radioactive Iodide Uptake (RAIU) Assay for Sodium/Iodide Symporter (NIS) Inhibition, Stoker and Laws Labs (AID 2283897);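 on AC50: active means loss of ATP signal versus DMSO meaning cytotoxicity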
# Summary of the method: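 hNIS-HEK293T-EPA cells, human NIS expressed in HEK293T, treated 2 h with chemicals (0.001–100 uM, 0.5% final DMSO). ATP content read by CellTiter-Glo luminescence; loss of signal analysed relative to DMSO.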
# [2] = CEETOX_H295R_OHPREG_noMTC: CeeTox H295R High-throughput Steroidogenesis Assay for OH-Pregnenolone (OHPREG), maximum tolerated concentration (MTC) filtered results only (AID 2283912; active means hit-call score of the fitted dose curve at least 0.9, where 1 is the maximum; inactive means score below 0.9); settings: actives raise or lower the signal
# Summary of the method: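 Steroidogenesis in H295R cells (OECD 456, modified): after 48 h forskolin priming and 48 h chemical treatment, secreted 17alpha-hydroxypregnenolone is measured by HPLC-MS/MS. Activity is fitted in both directions against DMSO; concentrations are not filtered by MTT-based MTC.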
# [3] = CEETOX_H295R_OHPROG_noMTC: CeeTox H295R High-throughput Steroidogenesis Assay for OH-Progesterone (OHPROG), maximum tolerated concentration (MTC) filtered results only (AID 2283914; active means hit-call score of the fitted dose curve at least 0.9, where 1 is the maximum; inactive means score below 0.9); settings: actives raise or lower the signal
# Summary of the method: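 Forskolin 10 uM, 48 h prestim → test cmpd in DMSO (0.1% final), 48 h → medium MTBE extraction → LC-MS/MS quant of 17alpha-OH-progesterone. Bidirectional fit vs DMSO; no MTT-based MTC filtering.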
# [4] = CEETOX_H295R_ESTRADIOL_noMTC: CeeTox H295R High-throughput Steroidogenesis Assay for Estradiol, maximum tolerated concentration (MTC) filtered results only (AID 2283919; active means hit-call score of the fitted dose curve at least 0.9, where 1 is the maximum; inactive means score below 0.9); settings: actives raise or lower the signal
# Summary of the method: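 H295R human adrenal cells pre-stimulated 48 h with 10 uM forskolin, then exposed 48 h to chemical (0.1% DMSO final). Estradiol in medium measured by HPLC-MS/MS after MTBE extraction and dansyl derivatization; bidirectional fit versus DMSO, concentrations not MTT-filtered.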
# [5] = CEETOX_H295R_PROG_noMTC: CeeTox H295R High-throughput Steroidogenesis Assay for Progesterone (PROG), maximum tolerated concentration (MTC) filtered results only (AID 2283920; active means hit-call score of the fitted dose curve at least 0.9, where 1 is the maximum; inactive means score below 0.9); settings: actives raise or lower the signal
# Summary of the method: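 H295R cells; forskolin 10 uM x 48 h prestim; test cpd 48 h, 0.1% DMSO final; media progesterone via LC-MS/MS; bidirectional fit vs DMSO; no MTT-based MTC filter applied.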
# [6] = CEETOX_H295R_ESTRONE_noMTC: CeeTox H295R High-throughput Steroidogenesis Assay for Estrone, maximum tolerated concentration (MTC) filtered results only (AID 2283921; active means hit-call score of the fitted dose curve at least 0.9, where 1 is the maximum; inactive means score below 0.9); settings: actives raise or lower the signal
# Summary of the method: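 H295R cells prestimulated 48 h with 10 uM forskolin, then exposed 48 h to chemical in 0.1% DMSO; medium estrone measured by HPLC-MS/MS after MTBE extraction and dansyl derivatization, fitted bidirectionally versus DMSO without MTT-based MTC filtering.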
# PGR (gene 5241) = PGR (gene 5241) (UniProt P06401); assay: TOX21_PR_BLA_Followup_Antagonist_ratio: Tox21 HEK293 Progesterone Receptor (PR) Antagonism Beta-lactamase Follow-Up Assay, Ratio (AID 2283934)
# Chain of PGR (gene 5241) (P06401 whole entry, looked up): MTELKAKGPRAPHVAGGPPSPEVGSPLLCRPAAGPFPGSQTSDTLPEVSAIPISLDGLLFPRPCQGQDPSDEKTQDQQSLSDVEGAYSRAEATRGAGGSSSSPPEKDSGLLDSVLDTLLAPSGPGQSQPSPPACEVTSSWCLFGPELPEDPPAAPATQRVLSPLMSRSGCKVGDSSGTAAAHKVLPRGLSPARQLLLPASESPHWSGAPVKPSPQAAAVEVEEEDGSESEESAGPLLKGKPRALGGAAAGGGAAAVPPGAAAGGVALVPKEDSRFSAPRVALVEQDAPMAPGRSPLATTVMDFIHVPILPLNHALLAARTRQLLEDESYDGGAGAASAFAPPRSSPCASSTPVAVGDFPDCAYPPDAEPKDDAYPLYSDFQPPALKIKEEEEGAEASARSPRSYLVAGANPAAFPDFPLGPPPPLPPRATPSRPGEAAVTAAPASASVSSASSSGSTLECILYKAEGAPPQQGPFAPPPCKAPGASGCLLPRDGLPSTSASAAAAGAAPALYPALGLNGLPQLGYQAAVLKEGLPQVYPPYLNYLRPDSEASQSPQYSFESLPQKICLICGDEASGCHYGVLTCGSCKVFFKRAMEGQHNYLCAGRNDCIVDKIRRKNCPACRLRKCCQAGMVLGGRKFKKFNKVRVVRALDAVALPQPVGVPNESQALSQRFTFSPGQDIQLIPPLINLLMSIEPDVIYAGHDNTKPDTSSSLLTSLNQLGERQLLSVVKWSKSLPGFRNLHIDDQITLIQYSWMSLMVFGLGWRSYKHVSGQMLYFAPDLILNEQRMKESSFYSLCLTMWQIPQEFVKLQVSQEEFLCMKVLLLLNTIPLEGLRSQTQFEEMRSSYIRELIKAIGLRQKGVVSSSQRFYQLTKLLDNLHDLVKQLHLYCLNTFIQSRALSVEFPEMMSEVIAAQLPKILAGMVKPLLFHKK
# Summary of the method: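 HEK293T PR-UAS-bla, 2% CS-FBS; 6 hr plating, then cpd + R5020 (1 nM final), 16 hr 37C/5% CO2. B/G FRET substrate 2 h RT. Ratio ch2/ch1 vs DMSO; CellTiter-Glo viability multiplexed, autofluorescence checked.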
# [7] = TOX21_PR_BLA_Followup_Agonist_viability: Viability Assessment in the Tox21 HEK293 Progesterone Receptor (PR) Agonism Beta-lactamase Follow-Up Assay (AID 2283935);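 further: cells exposed to compound for 16 hr at 37 °C; signal loss means lower viability so actives are cytotoxic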
# Summary of the method: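 HEK293T PR-UAS-bla, 3,000 cells/well, 2% CS-FBS; 6 hr pre-incubation; cpd in DMSO, 16 hr 37C; LiveBLAzer 2 hr RT, then CellTiter-Glo 30 min RT, luminescence. Decrease = lost viability.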
# [8] = TOX21_PR_BLA_Followup_Antagonist_viability: Viability Assessment in the Tox21 HEK293 Progesterone Receptor (PR) Antagonism Beta-lactamase Follow-Up Assay (AID 2283936);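 further: hits lower the luminescence signal meaning cytotoxicity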
# Summary of the method: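 PR-UAS-bla HEK293T cells (3,000/well, 2% charcoal-stripped FBS) given compound plus R5020 agonist, 16 h at 37C. CellTiter-Glo added after bla read, 30 min at room temperature; luminescence loss indicates cytotoxicity.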
# [9] = TOX21_PR_LUC_Followup_Antagonist_viability: Viability Assessment in the Tox21 HEK293 Progesterone Receptor (PR) Antagonism Luciferase Follow-Up Assay (AID 2283940)
# Summary of the method: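 Multiplexed viability counter-screen: after 5 days in charcoal-stripped-FBS medium, HEK293-PR-A-luc cells are plated, pinned with DMSO-dissolved compounds for 16 h at 37C, and ATP content is quantified luminescently via CellTiter-Glo.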
# [10] = TOX21_PR_LUC_Followup_Agonist_viability: Viability Assessment in the Tox21 HEK293 Progesterone Receptor (PR) Agonism Luciferase Follow-Up Assay (AID 2283941);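 further: loss of signal means cytotoxicity so actives lower viability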
# Summary of the method: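 Cells were kept 5 days in charcoal-stripped serum medium before plating HEK293-PR-A-luc at 3,000 cells/well. After 5 h they received DMSO-dissolved compound and incubated 16 h at 37C. Viability was taken from CellTiter-Glo ATP luminescence.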
# [11] = CEETOX_H295R_11DCORT_noMTC: CeeTox H295R High-throughput Steroidogenesis Assay for 11-Deoxycortisol (11DCORT), maximum tolerated concentration (MTC) filtered results only (AID 2283911; active means hit-call score of the fitted dose curve at least 0.9, where 1 is the maximum; inactive means score below 0.9); settings: actives raise or lower the signal
# Summary of the method: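 H295R, OECD 456-based; 10 uM forskolin 48 h → compound (0.1% DMSO) 48 h → medium extracted, 11DCORT by LC-MS/MS. Gain/loss vs DMSO control, all concentrations kept regardless of MTT viability.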
# [12] = CEETOX_H295R_CORTISOL_noMTC: CeeTox H295R High-throughput Steroidogenesis Assay for Cortisol, maximum tolerated concentration (MTC) filtered results only (AID 2283916; active means hit-call score of the fitted dose curve at least 0.9, where 1 is the maximum; inactive means score below 0.9); settings: actives raise or lower the signal
# Summary of the method: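 Cortisol secretion measured by LC-MS/MS after 48 h chemical treatment (final 0.1% DMSO) of forskolin-primed (10 uM, 48 h) H295R cells; gain or loss fitted relative to DMSO, without maximum-tolerated-concentration filtering.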
# [13] = CEETOX_H295R_CORTIC_noMTC: CeeTox H295R High-throughput Steroidogenesis Assay for Corticosterone (CORTIC), maximum tolerated concentration (MTC) filtered results only (AID 2283917; active means hit-call score of the fitted dose curve at least 0.9, where 1 is the maximum; inactive means score below 0.9); settings: actives raise or lower the signal
# Summary of the method: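 Following OECD 456 with minor changes, H295R cultures received 10 uM forskolin for 48 h, then test chemical at 0.1% DMSO for 48 h. Media steroids were extracted and measured by LC-MS/MS.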
# [14] = CEETOX_H295R_DOC_noMTC: CeeTox H295R High-throughput Steroidogenesis Assay for DOC, maximum tolerated concentration (MTC) filtered results only (AID 2283918; active means hit-call score of the fitted dose curve at least 0.9, where 1 is the maximum; inactive means score below 0.9); settings: actives raise or lower the signal
# Summary of the method: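 11-Deoxycorticosterone secreted by human adrenal H295R cells quantified by HPLC-MS/MS after 48 h chemical exposure (0.1% DMSO), following 48 h 10 uM forskolin prestimulation. Concentrations not filtered by MTT-derived MTC; bidirectional fitting.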
# [15] = biological target: Thyroid hormone receptor alpha (Rattus norvegicus) + Thyroid hormone receptor beta (Rattus norvegicus) (UniProt P18113+P63059); assay: TOX21_TR_LUC_GH3_Antagonist_Followup: Tox21 GH3 Thyroid Hormone Receptor Antagonism Luciferase Follow-Up Assay (AID 2283942)
# Summary of the method: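 Confirmatory qHTS, antagonist mode: T3 (1.0 nM final) + test cpd, 15 conc, 92 uM–5nM final, GH3 rat pituitary line, 24 h, 37C. Luc reporter, RLU vs DMSO.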
compound,measurement,setting,value
O=C(Nc1ccc(Cl)cc1)Nc1ccc(Cl)c(Cl)c1,outcome,[1],inactive
CCCCCc1ccc(N)cc1,outcome,[1],inactive
same,outcome,[2],inactive
same,AC50,[3],12.4 µM (active)
same,outcome,[4],inactive
same,AC50,[5],13.9 µM (active)
same,outcome,[6],inactive
CCCCOC(=O)CC(CC(=O)OCCCC)(OC(C)=O)C(=O)OCCCC,outcome,[1],inactive
NCc1cccc(C2CCN(C(=O)c3ccc(C#Cc4ccccc4F)o3)CC2)c1,AC50,[1],16.3 µM (active)
Clc1cc(Cl)c2c(c1)N=C1CCCCCN1C2,outcome,[1],inactive
Cc1c2ccccc2c(C)c2c1ccc1ccccc12,outcome,[1],inactive
CCCCCCCCOC(=O)c1cc(O)c(O)c(O)c1,outcome,[1],inactive
CCOC(=O)O[C@H](C)OC(=O)c1ccc2c(c1)cc(C(=O)NC1CCN(C(C)C)CC1)n2Cc1cc(-c2ccc(Cl)s2)on1,AC50,[1],9.92 µM (active)
OC12N=C(c3ccccc3)SC1Cc1cc(Cl)ccc12 (centres undefined),outcome,[1],inactive
C[C@]12CC[C@@H]3c4ccc(O)cc4CC[C@H]3[C@@H]1CCC2=O,AC50,PGR (gene 5241),1.42 µM (active)
same,outcome,[7],inactive
same,outcome,[8],inactive
same,outcome,[9],inactive
same,outcome,[10],inactive
CC(C)(c1cc(Br)c(O)c(Br)c1)c1cc(Br)c(O)c(Br)c1,AC50,[1],13.6 µM (active)
CC(=O)N1CCN(c2ccc(OC[C@H]3CO[C@](Cn4ccnc4)(c4ccc(Cl)cc4Cl)O3)cc2)CC1,AC50,[1],9.92 µM (active)
Clc1ccccc1C(c1ccccc1)(c1ccccc1)n1ccnc1,AC50,[1],9.92 µM (active)
CCCCCCCCCCCC[N+](C)(C)C,outcome,[1],inactive
Cc1oc2c(NC(=O)c3c(Cl)cccc3Cl)cccc2c1C(C)(C)O,outcome,[1],inactive
O=C(O)Cc1cc(I)c(Oc2ccc(O)c(I)c2)c(I)c1,outcome,[1],inactive
same,AC50,PGR (gene 5241),21.5 µM (active)
same,outcome,[7],inactive
same,outcome,[9],inactive
same,outcome,[10],inactive
c1ccc(C[n+]2cccc3ccccc32)cc1,outcome,[11],inactive
same,outcome,[2],inactive
same,outcome,[3],inactive
same,outcome,[12],inactive
same,outcome,[13],inactive
same,outcome,[14],inactive
same,outcome,[4],inactive
same,outcome,[5],inactive
same,outcome,[6],inactive
CN(C)C(=O)C1(N2CCCCC2)CCN(CC[C@@]2(c3ccc(Cl)c(Cl)c3)CN(C(=O)c3ccccc3)CCO2)CC1,outcome,[1],inactive
CN1C(=O)N(c2ccccc2Br)Cc2cnc(Nc3ccc4c(c3)OCC(CO)O4)nc21 (centres undefined),outcome,[1],inactive
CC(C)(C)c1csc(-c2cc3cc(OCc4ccccc4CC(=O)O)ccc3o2)n1,AC50,[1],9.92 µM (active)
CN(C)c1ccc(C(=C2C=CC(=[N+](C)C)C=C2)c2ccc(N(C)C)cc2)cc1,AC50,[1],5.35 µM (active)
COc1cc(C(=O)NC2CCN(C)CC2)ccc1Nc1ncc2c(n1)N(C1CCCC1)CC(F)(F)C(=O)N2C,outcome,[1],inactive
same,AC50,[15],16.4 µM (active)
